Measured values taken from PubChem BioAssay (NCI).
The panel holds about 83,000 compounds, 20% with a hit somewhere; the sample as a whole holds those more often.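 In brief: 96-well plates, 48 h treatment, single concentration, percent growth endpoint.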 A number with no mark means an inactive call. Activity calls are given as the source filed them. The calls were made as follows: active = growth percent below 10; inactive = the rest.

Key:
Assay in all cases: NCI-60 one-dose screen, 48 h (100 = growth as untreated, 0 = no growth, -100 = all killed)
EKVX NSCLC = conditions: 10 µM unless noted
SN12C renal = conditions: 10 µM unless noted
UO-31 renal = conditions: 10 µM unless noted
TK-10 renal = conditions: 10 µM unless noted
ACHN renal = conditions: 10 µM unless noted
CAKI-1 renal = conditions: 10 µM
CCRF-CEM leukemia = conditions: 10 µM unless noted
MOLT-4 leukemia = conditions: 10 µM unless noted
SR leukemia = conditions: 10 µM unless noted
RPMI-8226 leukemia = conditions: 10 µM unless noted
OVCAR-8 ovarian = conditions: 10 µM unless noted
OVCAR-4 ovarian = conditions: 10 µM unless noted
SK-OV-3 ovarian = conditions: 10 µM unless noted
IGROV1 ovarian = conditions: 10 µM unless noted
HS 578T breast = conditions: 10 µM unless noted
NCI/ADR-RES ovarian = conditions: 10 µM unless noted
OVCAR-5 ovarian = conditions: 10 µM unless noted

Structure (SMILES): CCc1ccc(NC(=O)N[C@@H](Cc2cccc(C)c2)C(=O)N[C@@H]2C(=O)N3CCC[C@H]3C(=O)N3CCCC[C@H]3C(=O)N[C@@H](CO)C(=O)N3C[C@H](C)C[C@H]3C(=O)O[C@H]2C)c(F)c1
- growth (EKVX NSCLC): 30%
- growth (SN12C renal): 22.4%
- growth (UO-31 renal): 29.6%
- growth (TK-10 renal): 52.9%
- growth (ACHN renal): 32.2%
- growth (CAKI-1 renal): 15.5%
- growth (CCRF-CEM leukemia): 37.2%
- growth (MOLT-4 leukemia): 41.8%
- growth (SR leukemia): 34.9%
- growth (RPMI-8226 leukemia): 18.6%
- growth (OVCAR-8 ovarian): 21.5%
- growth (OVCAR-4 ovarian): 22.1%
- growth (SK-OV-3 ovarian): 22.1%
- growth (IGROV1 ovarian): 43.3%
- growth (HS 578T breast): 28.5%
- growth (NCI/ADR-RES ovarian): 37.7%

Structure (SMILES): Nc1nc(-c2cccc([N+](=O)[O-])c2)c(N=Nc2ccccc2[N+](=O)[O-])s1
- growth (EKVX NSCLC): 48.7%
- growth (SN12C renal): 1.17% (active)
- growth (UO-31 renal): -36.4% (active)
- growth (TK-10 renal): -38.6% (active)
- growth (ACHN renal): -72.6% (active)
- growth (CAKI-1 renal): -27% (active)
- growth (CCRF-CEM leukemia): 46.7%
- growth (MOLT-4 leukemia): 62%
- growth (SR leukemia): 48.5%
- growth (RPMI-8226 leukemia): 36.4%
- growth (OVCAR-8 ovarian): 8.47% (active)
- growth (OVCAR-5 ovarian): 43.5%
- growth (OVCAR-4 ovarian): -2.02% (active)
- growth (SK-OV-3 ovarian): -46.6% (active)
- growth (IGROV1 ovarian): 1.09% (active)
- growth (HS 578T breast): 6.64% (active)
- growth (NCI/ADR-RES ovarian): 16.8%

Structure (SMILES): COc1ccc(-c2nc3cc(Cl)c(Cl)cc3n2CC(=O)N=Nc2c(O)[nH]c3ccc(Cl)cc23)cc1
- growth (EKVX NSCLC): 25.7%
- growth (SN12C renal): 23.2%
- growth (UO-31 renal): 8.66% (active)
- growth (TK-10 renal): 60.9%
- growth (ACHN renal): -33.8% (active)
- growth (CAKI-1 renal): 13.6%
- growth (CCRF-CEM leukemia): 37.4%
- growth (MOLT-4 leukemia): 34.5%
- growth (SR leukemia): 51.6%
- growth (RPMI-8226 leukemia): 40.2%
- growth (OVCAR-8 ovarian): 45.3%
- growth (OVCAR-5 ovarian): 35.4%
- growth (OVCAR-4 ovarian): 5.4% (active)
- growth (IGROV1 ovarian): 5.72% (active)
- growth (HS 578T breast): 2.89% (active)
- growth (NCI/ADR-RES ovarian): 17.8%

Structure (SMILES): C[C@@H]1C[C@H]2C(=O)OCC(NC(=O)[C@H](Cc3cc(F)cc(F)c3)NC(=O)Nc3ccc(Cl)cc3F)C(=O)N3CCC[C@H]3C(=O)N3CCCC[C@H]3C(=O)N[C@@H](C)C(=O)N2C1 (stereo not given in full)
- growth (EKVX NSCLC): 27.7%
- growth (SN12C renal): 18.2%
- growth (UO-31 renal): 30%
- growth (TK-10 renal): 52.8%
- growth (ACHN renal): 26%
- growth (CAKI-1 renal): 21.5%
- growth (CCRF-CEM leukemia): 31.3%
- growth (MOLT-4 leukemia): 33.2%
- growth (SR leukemia): 21.8%
- growth (RPMI-8226 leukemia): 12.8%
- growth (OVCAR-8 ovarian): 20%
- growth (OVCAR-4 ovarian): 23.6%
- growth (SK-OV-3 ovarian): 27.5%
- growth (IGROV1 ovarian): 40.5%
- growth (HS 578T breast): 32.7%
- growth (NCI/ADR-RES ovarian): 24%
